# An excerpt weighted towards active compounds, which were near 19% of everything screened.
# TDP1 cell CPT: growth inhibition of DT40 Tdp1-/-;hTDP1 cells with camptothecin (screen for TDP1 inhibitors) | chicken DT40 Tdp1-/-;hTDP1 cells + 20 nM CPT, ATP luminescence, 48 h | Potency, µM (doses to about 46.2 µM), usual class: inhibitors | hit rate 12% among 420,000; further: nearly all actives have a fitted effect of over 55% in size
#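 Chicken DT40 Tdp1-/- cells stably complemented with human TDP1 were seeded at 400 cells/well in medium containing 20 nM camptothecin, exposed to pin-transferred compounds, and grown at 37 °C for at least 48 hr. Viability was read as ATP luminescence.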
# DT40 TDP1 no CPT: qHTS for Inhibitors of human tyrosyl-DNA phosphodiesterase 1 (TDP1): qHTS in cells in absence of CPT. DT40 Tdp1-/- hTDP1 cells, no CPT, ATP luminescence, 48 h. Potency, µM (highest dose often 46.2 µM), usual class: inhibitors. hit rate 15% among 420,000; further: nearly all actives have a fitted effect of over 55% in size
#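 Stably hTDP1-transfected Tdp1-null chicken DT40 cells were treated with library compounds minus camptothecin and grown for at least 48 hr at 37 °C, after which cellular ATP was quantified by luminescence.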
# IL-1B inflam inh: inhibitors of inflammasome signaling (IL-1 beta secretion) | activity change, % at 57.5 µM | THP-1 LPS/ATP IL-1B secretion, AlphaLISA, 16 h; hits give low values | hit rate 4.7% among 360,000; in the data active means activity change below about -50%; inconclusive means mostly about -30% to -49%
#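 THP-1 cells pretreated 1 hr with compounds (up to 57.5 uM final), then stimulated with LPS (250 ng/mL final) plus ATP (1.25 mM final); secreted IL-1B measured by AlphaLISA after 16 hr, decreased signal indicating inhibition.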
# HT1080-NT tox: kills 2HG-producing HT-1080-NT fibrosarcoma cells | HT-1080-NT fibrosarcoma viability, CellTiter-Glo ATP luminescence, 48 h | Potency, µM (top dose mostly 46.1 µM), hits mostly cytotoxic | hit rate 1.6% among 360,000 | AID 686970;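 further: NT is the 2HG producing partner of a matched IDH1 knockdown line; nearly all actives have a fitted effect of over 55% in size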
#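 HT-1080-NT; 750 cells/well; 5% FBS RPMI; 48 h compound, 37 degrees C; CellTiter-Glo luminescence; curve fitting and curve-class assignment.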
# HT1080 IDH1KD tx: kills HT-1080 cells with IDH1 knockdown | HT-1080 IDH1 knockdown viability, ATP luminescence, 48 h | AID 686971 | hit rate 2% among 360,000 | Potency, µM (titrated, usually from 46.1 µM), hits mostly cytotoxic
#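 CellTiter-Glo luminescence after 48 h compound exposure at 37 degrees C of IDH1-knockdown HT-1080 cells in 5% FBS RPMI. %Activity scaled between DMSO wells and cell-free media wells, with curves fitted and assigned curve classes.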
# Hits are given with their value; n = inactive; u = inconclusive; x = not tested or not shown. Unless noted, the call rests on the fitted dose curve; in most records, active means well fitted curve in the direction sought with a large enough effect; inconclusive means small, poorly fitted or top-dose-only effect, or another doubt; inactive means no such curve, though single readings can be large; an effect the other way counts as inactive or inconclusive.
SMILES,TDP1 cell CPT,DT40 TDP1 no CPT,IL-1B inflam inh,HT1080-NT tox,HT1080 IDH1KD tx
CC(=O)Nc1cccc(-c2ccnc3c2CC(C(=O)NCc2ccc(N(C)C)cc2)O3)c1 (centres undefined),13µM,18.4µM,n,u,u
O=C(CN1CCN(Cc2ccc(F)cc2)C1=O)NCc1ccccc1,n,n,x,x,x
O=c1[nH]c(/C=C/c2ccccc2F)nc2ccccc12,2.9µM,2.9µM,n,u,5.8µM
N=c1oc2ccccc2cc1C(=O)Nc1ccccc1,n,n,n,n,n
COc1ccc(NC(=O)c2ccc(Cn3cc(Cl)cn3)cc2)cc1,n,u,n,n,n
COc1ccc(NC(=O)C[C@H]2C(=O)N(c3ccc(OC)cc3)C[C@@H]2CSC)cc1,n,u,n,n,n
CC(=O)c1ccc(N2CCN(C(=S)Nc3cccc(F)c3)CC2)cc1,u,14.6µM,n,u,u
COc1ccc(OC)c(-n2c(C)ccc2-c2ccc(S(C)(=O)=O)cc2)c1,18.4µM,u,n,n,n
CCc1sc(C(=O)Nc2ccc3c(c2)OCO3)cc1C,n,u,-80.3,n,n
COC(=O)C[C@@H]1OC[C@H](Cc2ccccc2)N1S(=O)(=O)c1ccc(C)cc1,u,u,n,n,n
Cc1sc(-c2cc3ccccc3oc2=O)nc1-c1ccc(Cl)cc1,n,n,x,x,x
Cn1c(C(=O)NCCCN2CCN(c3ccc(F)cc3)CC2)cc2c(=O)n(C)c3ccccc3c21,u,u,n,n,n
Cc1ccc(CNC(=O)c2ccc(-c3nc(CS(=O)c4ccccc4)c(C)o3)cc2)cc1 (centres undefined),18µM,8.2µM,x,x,x
CCCOc1ccccc1-c1nc(SCC(=O)c2ccccc2)n[nH]1,16µM,18µM,x,x,x
COc1cccc(-c2noc(C3CC(=O)N(c4ccc(F)cc4)C3)n2)c1OC (centres undefined),n,n,x,x,x
COc1ccc2cc(/C=C3\SC(=S)NC3=O)c(N3CCOCC3)nc2c1,u,12µM,-69,n,u
CN(C)c1ncnc2c1ccn2C1OC(CO)C(O)C1O (centres undefined),3.26µM,8.2µM,n,4.11µM,2.59µM
O=C(c1cccc(S(=O)(=O)N2CCOCC2)c1)N1CCCc2ccccc21,n,n,n,n,n
CCOc1cc2nc3c4ccccc4n(C)c3nc2cc1OCC,u,u,n,n,n
O=Cc1ccc(OCc2nnc(-c3ccccc3Br)o2)cc1,n,n,n,n,n
O=C1C=C(Nc2cccnc2)c2ccccc2C1=O,7.3µM,7.3µM,-70,23µM,23µM
CCc1ccc(NC(=O)NCC2CCN(c3ccc(OC)cc3)C2)cc1 (centres undefined),9.2µM,n,n,n,n
CC1=CN2C(=N)/C(=C/c3ccc(Sc4ccc(C)cc4)o3)C(=O)N=C2S1,u,u,-58,n,n
Cn1c(=NC(=O)CCS(=O)(=O)c2ccccc2)sc2cc(F)ccc21,u,u,n,n,n
CCOC(=O)c1sc(N(Cc2ccccc2)C(=O)COC(=O)c2ccc(O)cc2)nc1C,9.2µM,5.8µM,u,n,n
SMILES,TDP1 cell CPT,DT40 TDP1 no CPT,IL-1B inflam inh,HT1080-NT tox,HT1080 IDH1KD tx
Cc1cccc(OCC(=O)Nc2ccncc2)c1,n,u,n,n,n
CCCCNC(=S)Nc1ccc([N+](=O)[O-])cc1,u,23µM,-74,u,u
COc1cc(C(O)c2nc(-c3ccccc3C)cs2)ccc1F (centres undefined),u,u,n,u,u
CCOC(=O)COc1cccc2c(=O)n(CC(=O)NCc3ccc4c(c3)OCO4)ccc12,1.84µM,1.84µM,n,4.61µM,u
O=C(C=Cc1ccc2c(c1)OCO2)C1CC1,n,u,n,n,n
CCOC(=O)c1c(NC(=O)c2cc(-c3ccc(OC)c(OC)c3)on2)sc2c1CCCC2,n,n,x,x,x
CCn1cc(C(=O)O)c(=O)c2cc(F)c(N3CCN(C(=S)NC(=O)c4c(OC)cccc4OC)CC3)cc21,18µM,26µM,u,n,n
COc1ccc(-c2nnc(SCC(=O)O)n2Cc2ccccc2)cc1,n,n,n,n,n
CC(Sc1nc(NCc2ccccc2)nc(N(C)C)n1)C(=O)Nc1ccccc1 (centres undefined),23µM,21µM,n,u,u
COCCN1C[C@@H](CO)O[C@@H](n2cnc3c(N4CCCC4)ncnc32)C1,n,n,n,u,n
Cc1ccc(C(=O)Nc2ccccc2N2CCCCC2)o1,25.9µM,u,n,n,n
CC(C)(C)OC(=O)N1CCC(c2c(C(=O)NCc3ccc4c(c3)OCO4)cnn2-c2ccc(F)cc2F)CC1,u,n,x,x,x
Cc1ccc(C2=CC(=O)C[C@H](c3ccc(F)cc3)C2)cc1,u,u,n,n,n
Nc1ncc(S(=O)(=O)NCc2cccc(Cl)c2)cn1,n,n,x,x,x
C=CS(=O)(=O)N(Cc1ccccc1)[C@H](CO)CC(C)C,10µM,11.2µM,-60.5,n,n
Cc1ccccc1-c1cc2nc(NCc3ccccc3F)n(C)c(=O)c2s1,7.3µM,6.5µM,u,u,u
CC(=O)Nc1cc(C(=O)NCc2ccc(F)cc2)ccc1S(=O)(=O)c1ccc(C)cc1,n,u,x,x,x
O=C(CCCCCCCC(=O)c1ccccc1)c1ccccc1,u,n,n,n,n
Cc1ccc(NC(=O)CSc2nncn3c2cc2sccc23)cc1F,n,u,x,x,x
COc1ccc(S(=O)(=O)N2CCCCCC2)cc1C(=O)N(C)CCOc1ccc(Cl)cc1,21µM,21µM,u,u,n
Cn1c(C(c2cc3ccccc3n2C)c2cc3ccccc3n2C)cc2ccccc21,5.6µM,3.5µM,x,x,x
O=C(c1ccc2c(=O)n3c(nc2c1)CCCCC3)N1CCN(c2ccc(Cl)cc2)CC1,23µM,18µM,u,n,n
CCOC(=O)CSc1nnc2n(C3CCCCC3)c(=O)c3c4c(sc3n12)CCCC4,u,u,n,n,n
COc1cccc(CNC(=O)c2ccc3c(c2)c(C)c(C)n3Cc2ccccc2)c1OC,21µM,23µM,x,x,x
Cc1cccc(NC(=O)Nc2ccc(Oc3c(F)c(F)c(F)c(F)c3F)cc2)c1,n,n,n,n,n

# High-throughput results (PubChem BioAssay)
